# Screens: PubChem, National Center for Advancing Translational Sciences (NCATS)
# This is a sample that favours compounds with a hit; in the whole collection about 21% have one here.
# Pf growth 48h = P. falciparum growth inhibition at 48 hours (one generation); Potency, µM (series often up to 28.7 µM), without a hit: at the top dose activity change, negative = inhibition, most hits filed as inhibitors; 310,000 tested, 5.9% active; P. falciparum luciferase growth in erythrocytes, 48 h; AID 504832; also: potency is read from the fitted curve at half-maximal effect; % is scaled to controls: 0 for no effect and ±100 for the full control effect
#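 Parasite viability was followed by luminescence of a genomically integrated firefly luciferase. Cultures held 0.1% parasitemia at 2% hematocrit (final), incubated under 5% CO2 at 37 C.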
# HCMV inh = human cytomegalovirus inhibition; 410,000 tested, 4.5% active; HFF cells, HCMV-luciferase reporter, 72 h; hits give low values; activity change, negative = inhibition, % at 57.5 µM; AID 1259415; in the data active = activity change below about -60%; inconclusive = no clear call, values can overlap the other calls; inactive = above about -39%; also: % is scaled to controls: 0 for no effect and ±100 for the full control effect
#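 Two-dose cell screen: HFF monolayers treated with compounds and infected with luciferase-expressing HCMV at 1 PFU/cell, 72 h at 37C, then lysed for luciferase measurement.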
# Pf growth 96h = P. falciparum growth inhibition at 96 hour, primary screen for plastid delayed-death inhibitors | P. falciparum luciferase reporter growth, 96 h | Potency, µM (top dose mostly 28.7 µM), inactives show top-dose activity change, negative = inhibition, actives largely listed as inhibitors | 320,000 tested, 6.9% active | AID 504834; also: potency is read from the fitted curve at half-maximal effect; % is scaled to controls: 0 for no effect and ±100 for the full control effect
#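 Readout is luminescence from an integrated firefly luciferase in P. falciparum. Red cells, 2% hematocrit and 0.05% parasitemia final, were cultured with compound through two parasite generations (96 hours) at 37 C, 5% CO2.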
# HCV inhibitor = inhibitors of hepatitis C virus infection; Huh7.5.1 HCVcc-Cre infection, luciferase reporter, 44 h; Potency, µM (doses to about 41.8 µM), without a hit: at the highest dose activity change, negative = inhibition, actives largely listed as inhibitors; 340,000 tested, 3.4% active; also: potency is read from the fitted curve at half-maximal effect; % is scaled to controls: 0 for no effect and ±100 for the full control effect
#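 Compounds are dispensed onto cells plated 4 h earlier at 1,000 per well, with HCVcc-Cre virus (about 0.5 moi) added next. Following 44 h of culture, luminescent signal is measured for 15 sec after 15 min with substrate at room temperature.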
# Shiga inhibitor = Shiga toxin inhibition. Vero cells, Shiga toxin protein synthesis inhibition reporter. 290,000 tested, 9.2% active. AID 2315. inhibition, % at 38.7 µM; in the data active = inhibition mostly above about 28%, no sharp cut-off; inactive = mostly below about 43%; also: 0% is about no effect
# Cycloheximide cs = counter-screen hit for Shiga toxin inhibitors, cycloheximide; max response, %; 300,000 tested, 12% active; AID 2314; cell reporter, cycloheximide protein synthesis inhibition counterscreen; in the data active = max response mostly above about 13%, no sharp cut-off; inactive = mostly below about 14%; also: read at 38.3 µM for the half of the compounds with a filed dose; 0% is about no effect
# Starred values were filed as active, the others as inactive; i = inactive; u = inconclusive; x = not tested or not shown; + = active, no number; ! = not confirmed by another sample. Unless noted, calls follow the shape of the dose curve; as a rule, active = well fitted inhibition curve with a large enough effect; inconclusive = small, poorly fitted or top-dose-only effect, or another doubt; inactive = no such curve, though single readings can be large or run the other way.
SMILES,Pf growth 48h,HCMV inh,Pf growth 96h,HCV inhibitor,Shiga inhibitor,Cycloheximide cs
Cc1ccc(NC(=O)/C(Cl)=C\c2ccccc2)cc1,0%,-1,4%,-5%,6,6
COc1ccc(C(=O)NC(=S)Nc2ccc(S(N)(=O)=O)cc2)cc1,0%,35,u,12%,35,18*
COc1cc(C(=O)Nc2cc(OC)c(OC)c(OC)c2)ccc1OCc1c(C)noc1C,x,277,x,11µM*,x,x
COc1cccc(NC(=O)C2C3C=CC4(O3)C2C(=O)N(CCCN2CCCC(C)C2)C4C(=O)NC2CCCCC2C)c1 (configuration not stated),-17%,11,10µM*,u,-5,2
Cn1c(N)c(C(C[N+](=O)[O-])c2ccccc2Cl)c(=O)n(C)c1=O (configuration not stated),x,-34,x,-9%,x,x
O=C(O)c1ccccn1,-11%,-10,69%,13%,x,x
C/C(=C\C(=O)c1ccc(Br)cc1)NNC(=O)c1ccccc1,x,68,x,-84%,x,x
O=C(C1=C[C@H](c2ccc(Br)cc2)C[C@H](OCCCCO)O1)N1CCOCC1,-2%,-2,0%,-11%,31,12*
Oc1ccccc1CN1CCC(C(O)(c2ccccc2)c2ccccc2)CC1,7.4µM*,u,0%,-14%,-17,-5
Cc1cccc(C(=O)N2CCc3cc(CNC(=O)COc4ccc(Cl)cc4)ccc32)c1,x,20,x,x,x,x
COc1ccc(NS(=O)(=O)c2cccc(C(=O)NNC(=O)CN3C(=O)NC(C)(C)C3=O)c2)cc1,10%,5,23%,1%,x,x
OC(CN1c2ccccc2Sc2ccccc21)Cn1nnc2ccccc21 (configuration not stated),4.7µM*,17,u,u,18,16*
Cc1ccc(NC(=O)C2CCN(C(=O)OC(C)(C)C)CC2)cc1S(=O)(=O)N1CCCCC1,13µM*,-27,u,u,x,x
CCOCCCn1c(=S)[nH]c2cc(C(=O)N3CCN(c4ccccc4)CC3)ccc2c1=O,19%,0,15µM*,u,-6,-3
CCOC(=O)c1ccc(NC(=O)CSc2cc(-c3ccccc3)nc(C)n2)cc1,x,-6,x,x,x,x
COc1ccc(C2=NN(C(=S)Nc3ccccc3)C(c3ccccc3)C2)cc1 (configuration not stated),15µM*,-26,44%,1%,1,-2
COc1ccc(S(=O)(=O)N2CCC(C(=O)N3CCc4ccccc4C3)CC2)cc1Cl,x,-35,u,-9%,23,28*
COc1ccc(C(C)(O)c2nc(-c3ccccc3)cs2)cc1 (configuration not stated),x,-78*,x,x,x,x
CCCCc1nn2c(=O)cc(COC(=O)c3ccc(NC(=O)C4CCCCC4)cc3)nc2s1,x,106,x,x,x,x
O=C(CNCC1CCCCC1)Nc1ccccc1N1CCCCC1,u,u,69%,11µM*,-17,-3
COc1cc(=O)n(C)c2c(OCC3OC(C)(C)OC3(C)C)cccc12 (configuration not stated),u,86,u,8%,35,9.7*
CCc1c(C(=O)NNC(=O)Nc2ccc3c(c2)OCO3)csc1C,28%,13,-27%,8%,20,38*
CN(C)c1cccc(CNC(=O)c2csc([C@H]3C[C@H](O)[C@@H](CO)O3)n2)c1,x,23,x,x,x,x
COc1ccccc1NC(=O)c1ccc(NC(=O)Cc2n[nH]c(=O)c3ccccc23)cc1,-1%,-3,-28%,-30%,-1,1
Cc1ccc(C(=O)N2CCN(Cc3ccccc3)CC2)cc1S(=O)(=O)N1CCOCC1,-16%,-4,u,-6%,x,x
SMILES,Pf growth 48h,HCMV inh,Pf growth 96h,HCV inhibitor,Shiga inhibitor,Cycloheximide cs
CCOC(=O)N1CCN(c2ncnc3c2[nH]c2ccc(OC)cc23)CC1,u,u,u,-29%,-7,-2
CSc1ncc(Cl)c(C(=O)Nc2nnc(SC)s2)n1,-4%,-3,14%,6%,-10,-1
CCOC(=O)c1ccc(NC(=O)CSc2cn(CC(=O)N3CCCC3)c3ccccc23)cc1,x,52,x,x,x,x
COCCCNC(=O)C1CCN(C(=O)c2ccc(-n3ccc4ccccc43)s2)CC1,x,10,x,x,x,x
Cc1nn(CC(O)c2ccccc2)c(C)c1Br (configuration not stated),x,7,-15%,-17%,-11,13
Cc1ccc(NC(=O)Nc2nc3ccc(S(C)(=O)=O)cc3s2)cc1,u,-8,u,u,x,x
CCOC(=O)[C@H]1[C@H]2COc3ccc(Br)cc3[C@@H]2N2C(=O)c3c(C)cc(C)cc3NC(=O)[C@@]12C,x,2,x,u,x,x
Cc1ccc2[nH]c(-c3cccc(F)c3)cc(=O)c2c1,5.2µM*,-69*,4.1µM*,u,+!,15*!
O=C(N/N=C1\CCCc2ccccc21)c1ccccc1Cl,52%,48,60%,-7%,63*,36*
NC(c1ccccc1)c1cccnc1 (configuration not stated),2%,7,-28%,-8%,-8,-2
Cc1ccc(N(C)C(=O)CC(C)S(=O)(=O)c2ccc3c(c2)NC(=O)CO3)cc1 (configuration not stated),19%,-11,3.7µM*,12%,-6,-3
Cc1[nH]nc2ncc(C(=O)c3cc(F)ccc3O)cc12,x,-39,u,u,-10,1
Cc1cccc(N2CCN(S(=O)(=O)c3ccc4c(c3)CC(=O)N4C)CC2)c1C,9.3µM*,-2,u,-13%,-4,-4
COCCn1c(C)cc(C(=O)CSc2cc(C)c3ccccc3n2)c1C,-24%,u,-4%,u,14,11
Cc1ccccc1CN(C)CC(=O)Nc1ccccc1Oc1ccccc1,-2%,-34,u,2%,10,7
CCN(CC)C(=O)Cn1cnc2sc(C)c(S(=O)(=O)N3CCC(C)CC3)c2c1=O,5%,6,-16%,11%,62,-2
Clc1cc(Cl)cc(C2=N[C@@H](Cc3ccccc3)CO2)c1,x,x,x,x,i,6
CSc1nsc(N/N=C/c2ccc3c(c2)OCO3)c1C#N,374%,143,10%,-1%,84*,41*
CN1CCN(C(=O)CCN2C(=O)/C(=C\c3ccc(F)cc3)SC2=S)CC1,x,42,x,u,x,x
C/C(=N\N1C(=O)c2ccccc2NC1c1ccccc1)c1ccccc1O (configuration not stated),-50%,-92*,45%,u,67*,23*
CCNc1oc(/C=C/c2ccc(OCC)cc2)nc1C#N,u,-11,u,u,38*,16*
O=C(NC1CCCC1)C1C(c2ccccc2)=Nc2ccccc2N1C(=O)c1ccc(C(F)(F)F)cc1 (configuration not stated),x,-83*,x,x,x,x
COc1ccc(/C=C(/NC(=O)c2ccco2)C(=O)N2CCOCC2)cc1,22%,7,u,-4%,-11,-4
CN(Cc1cccs1)C(=O)CNC(=O)c1ccco1,69%,52,56%,2%,58,22*
CCN(C(=O)CSc1nnc(-c2c[nH]c3ccccc23)o1)C1CCS(=O)(=O)C1 (configuration not stated),4%,0,u,-12%,-5,7
Cc1ccc(NC(=O)C2CCCN(S(=O)(=O)c3ccc4[nH]c(=O)ccc4c3)C2)cc1C (configuration not stated),-2%,17,u,-18%,1,1
Cn1nc(C(F)(F)F)c(/C=N/OC(=O)c2ccccc2)c1SCc1ccc(Cl)cc1,-3%,-72*,u,u,-5,-2
